Laboratory results reported in ChEMBL document CHEMBL3988442, “University of Dundee, Small-Polar-MMV Screening Library” (2021).
Out of some 38,000 compounds screened, about 1,200 (3.2%) showed an effect of 50% or more. The median lay at about -58%. The sample holds strong results, similar compounds and a random draw of the others, so the mix is not that of the screen.

tested on: Plasmodium falciparum; assay: Calibr Malaria Delayed Death Assay SOP; type: functional, organism-based; design: scale not given: in the data most compounds retested in dose-response had high values; details: concentration 4.99e-06 (unit not given; other assays of the set use mol/L)

| Structure (SMILES) | Percent Effect [%] |
| --- | --- |
| COc1cccc(CNCc2ccc(F)cc2Cl)c1O | 78.71 |
| O=C(CN(Cc1ccco1)C1CC1)Nc1ccc(Br)cn1 | -177.6 |
| c1cnc(N2CCCC(c3n[nH]c4ncccc34)C2)nc1 (configuration not stated) | -55.39 |
| Oc1cccc(CNC2CCN(CCc3ccncc3)CC2)c1 | -23.71 |
| I.c1cc2c(cc1C1(CNC3=NCCN3)CCCC1)OCCO2 | 80.88 |
| O=C(C1CCOC1)N1C[C@H]2CN(Cc3cccnc3)C(=O)[C@H]2C1.O=C(O)C(F)(F)F (some centres not stated) | -57.45 |
| Cc1cc(C2CCCN(CC(=O)Nc3nc4c(s3)CCC4)C2)n[nH]1 (configuration not stated) | 86.8 |
| Cn1nc2c(cc1=O)CN(c1nc3ccccc3s1)CC2 | -163.5 |
| Fc1cnc(N2CCCC3(CN(Cc4cccs4)CCO3)C2)nc1.O=C(O)C(F)(F)F (configuration not stated) | -85.22 |
| Cc1ncc2c(n1)CN(Cc1nc(-c3ccco3)oc1C)CC2 | -128.1 |
| OC1CCN(Cc2ccc(CNc3ncc(Cl)cc3F)cc2)CC1 | 26.38 |
| O=C(NCCc1nccs1)C(c1ccccc1)n1cnnn1 (configuration not stated) | -126.4 |
| COc1ccc(CNc2nc(C3CC3)nc3c(C)nn(C)c23)cc1 | 25.99 |
| CN(C)CCNC(=O)c1ccn(-c2ccc3ccccn23)n1.O=C(O)C(F)(F)F | 83.48 |
| CCOCCN1CCN(CCc2ccc3c(c2)CCO3)CC1 | -44.63 |
| CC1CCCN(C(=O)Nc2cccc(CN3CCOC3=O)c2)C1 (configuration not stated) | -90.51 |
| c1cc(N2CCC3(COCc4cnc(NCC5CC5)nc43)C2)ncn1 (configuration not stated) | -14.49 |
| CCNC(=O)[C@@H]1C[C@H](N)CN1c1cc(C(F)(F)F)nc(N2CCCC2)n1 | 54.16 |
| CC(=O)N1[C@H](Cn2cncn2)C[C@@H]2CN(CC3CC3)CC[C@@H]21.O=C(O)C(F)(F)F | -11.44 |
| CCOC(=O)C1=NOC(Cc2cc(OC)c3c(c2)OCO3)C1 (configuration not stated) | -124.2 |
| CC1CCN(CC2(O)CCCN(Cc3cccc(F)c3F)C2=O)CC1 (configuration not stated) | -78.62 |
| CCN1CCN(Cc2c(C3CCCC3)[nH]c3ncccc23)CC1 | -34.79 |
| CC(C)(C)c1nc(CN(Cc2ccccc2Cl)C2CCCC2)no1 | -109.5 |
| COc1ncc(CN2C[C@@H]3CC[C@@](O)(c4ccc(C)cn4)[C@@H]3C2)cn1.O=C(O)CC(O)(CC(=O)O)C(=O)O | -80.6 |
| CSc1ccccc1C(=O)N1C[C@@H](N(C)C)[C@H](c2ccc(C)cc2)C1 | -25.73 |
| Cc1cc(C)cc(NC(=O)c2cnc(N3CCN(C)CC3)nc2C)c1 | -105.5 |

| Structure (SMILES) | Percent Effect [%] |
| --- | --- |
| Cc1nn(C)c2nc(NCCCN3CCCC(CO)C3)sc12 (configuration not stated) | -120 |
| CC(C)C(=O)N1CCN(CC(O)c2cc(Cl)ccc2Cl)CC1 (configuration not stated) | -47.78 |
| Cc1cc(CN2CCC3(CC2)CC(Nc2ncccn2)CO3)nn1C.O=C(O)C(F)(F)F (configuration not stated) | -11.8 |
| CN(C)S(=O)(=O)N1CC[C@]2(O)CCN(Cc3cccc(C#N)c3)C[C@@H]2C1 | -65.92 |
| CCc1ccccc1OCC(=O)N1CCOCC1c1ncon1 (configuration not stated) | -47.11 |
| CCOc1cccc(CNc2ccccc2C(F)(F)F)c1O | -100.4 |
| CN(C)CCN1CCN(C)c2nc(-c3ccccc3)ncc2C1=O | -20.71 |
| Cc1noc(C)c1C(=O)NCc1cc[nH]n1 | -1.688 |
| CCc1cnc(N)nc1N[C@@H](C)c1ncccc1C | 2.334 |
| O=C(Cc1ccccn1)N1C[C@H]2CCC[C@@]2(COc2ccccn2)C1 | -9.537 |
| COC(=O)NCC(=O)N1CCCC1c1nc(-c2ccccc2F)c[nH]1 (configuration not stated) | -22.14 |
| Cc1c(C(C)N)cnn1-c1cccc2ccccc12 (configuration not stated) | 74.08 |
| COCCN(CC1CCCN(C2Cc3ccccc3C2)C1)C(=O)CSC (configuration not stated) | -1.59 |
| Cc1ccc(CNC(c2cccc(F)c2)c2nccn2C)o1.Cl (configuration not stated) | 35.29 |
| Cc1cnc(CN2CCN(c3ccnc(-c4ccccc4)n3)CC2)cn1 | -117.9 |
| Cn1ccnc1CN1CCc2ncnc(N3CCCC(C#N)C3)c2CC1 (configuration not stated) | -81.1 |
| COC(=O)c1cc(C)nc(N2CCN(Cc3ccn(C(C)C)c3)CC2)n1 | -8.689 |
| O=C(NCCc1csc(-c2ncccn2)n1)c1cnn2c1CCCC2 | -31.93 |
| COc1ccc(-c2nc(CNC3CCc4nc(C)nn4C3)no2)cc1 (configuration not stated) | -54.43 |
| CC(C)c1ncc(C(=O)N2CCOCC2CC(=O)c2ccco2)s1 (configuration not stated) | -45.87 |
| COc1ncccc1CNC1CCc2c(ccc(=O)n2CC2CC2)C1.O=C(O)C(F)(F)F.O=C(O)C(F)(F)F (configuration not stated) | -69.76 |
| Cc1sc(NS(=O)(=O)c2ccccc2)nc1C(=O)NC1CC1 | -59.95 |
| NCC1Cc2cc(-c3cncc(C(=O)N4CCOCC4)n3)cc(Cl)c2O1 (configuration not stated) | -15.5 |
| CC(C)(C)c1ncc(CNCC2CCCn3ccnc32)s1 (configuration not stated) | 11.38 |
| O=S(=O)(Cc1ccc(F)cc1)NCCc1nnc2n1CCC2 | -62.4 |
| CCc1cc(C(C)Nc2nc(-c3cccnc3)nc3c2CNC3)on1 (configuration not stated) | -34.82 |
